Assay results from PubChem BioAssay AID743343 (Broad Institute, 2014).
Results with a measured potency or affinity are listed apart. Unmarked numbers belong to inactive results. No rule for the calls is given here.

The compounds below were run on Drosophila melanogaster bursicon receptor LGR2 (rickets) (assay: blockers of bursicon-stimulated LGR2 cAMP reporter – cell-based, HEK293, CRE-luciferase reporter, cherry pick, set 2, dose response (AID 743343)). Conditions: bursicon-induced cAMP antagonist; series mostly up to 35 µM; activity change, negative = inhibition: at the top concentration.

Structure (SMILES) | activity change, negative = inhibition
O=c1c2ccccc2nc(/C=C/c2ccc([N+](=O)[O-])o2)n1-c1ccc(O)cc1 | 13.4%
Cc1ccc2c(c1)C1CN(C)CCC1N2C(=O)c1cn(-c2ccccc2)nc1-c1ccccc1 (stereo not drawn) | -34.1%
O=C(O)c1nn(Cc2ccc(Cl)cc2Cl)c2ccccc12 | -2.47%
